In article PMC7862700, “An all-to-all approach to the identification of sequence-specific readers for epigenetic DNA modifications on cytosine”:

Tests used:
Experiment in all cases: DAPPL (digital affinity profiling via proximity ligation, sequencing); 10 mM Tris-HCl pH 7.5, 50 mM NaCl, 1 mM DTT, 4% glycerol, room temperature, 30 min; GST-TFs on glutathione beads, 16-mer random dsDNA library, 0.1% formaldehyde crosslink after washing; high values mean tight binding
Conditions in all cases: protein: recombinant; tags: N-terminal GST; dsDNA, one strand shown
[1] = molecular target: T1, FLI1 (Homo sapiens, UniProt Q01543 1-452)
T1 sequence: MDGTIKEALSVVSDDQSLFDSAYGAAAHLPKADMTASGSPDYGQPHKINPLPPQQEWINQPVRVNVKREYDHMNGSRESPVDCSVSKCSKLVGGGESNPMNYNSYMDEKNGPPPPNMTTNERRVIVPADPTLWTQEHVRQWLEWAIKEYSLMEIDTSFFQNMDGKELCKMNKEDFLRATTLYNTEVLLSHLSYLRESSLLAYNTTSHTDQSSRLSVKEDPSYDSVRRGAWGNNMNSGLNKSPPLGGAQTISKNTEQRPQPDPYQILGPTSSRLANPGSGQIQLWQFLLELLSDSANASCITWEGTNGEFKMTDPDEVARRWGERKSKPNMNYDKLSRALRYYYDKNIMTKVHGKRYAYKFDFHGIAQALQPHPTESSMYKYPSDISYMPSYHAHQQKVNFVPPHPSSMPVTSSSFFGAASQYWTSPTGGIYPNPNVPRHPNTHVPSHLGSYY
Outline: (§1)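 Binding signal is defined as a hexamer's read frequency for one factor over its frequency for the tag-only sample. To obtain reads, GST-fused human transcription factors were expressed in yeast, captured on glutathione beads, barcoded with DNA and pooled with that sample. Pools met 200 nmole of a 16-mer random double-stranded DNA library in Tris/NaCl/DTT/glycerol buffer for 30 min at room temperature before washing, 0.1% formaldehyde crosslinking, proximity ligation (BsaI/T4 ligase, 1 h, 37 °C), PCR and Illumina NextSeq500 sequencing.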

[2] = molecular target: T2, ELK1 (Homo sapiens, UniProt P19419 1-428)
T2 sequence: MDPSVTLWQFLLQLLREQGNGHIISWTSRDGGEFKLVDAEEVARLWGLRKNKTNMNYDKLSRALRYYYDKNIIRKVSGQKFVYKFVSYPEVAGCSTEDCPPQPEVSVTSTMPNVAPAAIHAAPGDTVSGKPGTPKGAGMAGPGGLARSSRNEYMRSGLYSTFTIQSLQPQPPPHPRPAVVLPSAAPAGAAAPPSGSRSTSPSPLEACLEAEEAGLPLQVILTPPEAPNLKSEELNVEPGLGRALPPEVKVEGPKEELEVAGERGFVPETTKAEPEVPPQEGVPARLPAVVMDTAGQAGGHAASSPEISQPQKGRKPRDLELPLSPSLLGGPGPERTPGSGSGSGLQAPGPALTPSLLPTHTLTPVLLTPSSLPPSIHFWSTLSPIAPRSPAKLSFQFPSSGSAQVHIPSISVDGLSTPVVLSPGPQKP
Outline: as §1

[3] = molecular target: T3, ERG (Homo sapiens, UniProt P11308 1-479)
T3 sequence: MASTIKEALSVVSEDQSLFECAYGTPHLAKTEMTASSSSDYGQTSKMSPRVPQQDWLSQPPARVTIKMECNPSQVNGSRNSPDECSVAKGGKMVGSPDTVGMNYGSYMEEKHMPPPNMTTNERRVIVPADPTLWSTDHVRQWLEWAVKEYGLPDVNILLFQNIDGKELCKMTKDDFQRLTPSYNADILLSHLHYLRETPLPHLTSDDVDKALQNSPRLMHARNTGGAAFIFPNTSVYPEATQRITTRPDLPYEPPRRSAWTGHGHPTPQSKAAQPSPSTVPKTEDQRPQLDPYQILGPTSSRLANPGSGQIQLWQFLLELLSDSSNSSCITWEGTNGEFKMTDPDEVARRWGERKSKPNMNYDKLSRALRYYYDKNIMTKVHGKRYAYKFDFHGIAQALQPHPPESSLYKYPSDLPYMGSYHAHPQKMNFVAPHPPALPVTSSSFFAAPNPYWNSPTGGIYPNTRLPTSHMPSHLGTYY
Outline: as §1

[4] = molecular target: ELF1 (Homo sapiens, UniProt P32519 1-619)
Outline: as §1

[5] = molecular target: T4, EHF (Homo sapiens, UniProt Q9NZC4 1-300)
T4 sequence: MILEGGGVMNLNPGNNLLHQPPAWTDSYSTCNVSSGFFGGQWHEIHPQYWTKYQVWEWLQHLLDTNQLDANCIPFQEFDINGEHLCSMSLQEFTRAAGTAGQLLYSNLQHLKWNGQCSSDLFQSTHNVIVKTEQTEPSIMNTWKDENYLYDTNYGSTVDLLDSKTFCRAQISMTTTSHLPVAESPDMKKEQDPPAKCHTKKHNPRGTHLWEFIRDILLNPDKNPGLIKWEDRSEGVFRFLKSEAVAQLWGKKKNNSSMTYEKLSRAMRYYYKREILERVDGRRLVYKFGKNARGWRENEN
Outline: as §1

[6] = molecular target: SPIB (Homo sapiens, UniProt Q01892 1-262)
Outline: as §1

[7] = molecular target: T5, ELK3 (Homo sapiens, UniProt P41970 1-407)
T5 sequence: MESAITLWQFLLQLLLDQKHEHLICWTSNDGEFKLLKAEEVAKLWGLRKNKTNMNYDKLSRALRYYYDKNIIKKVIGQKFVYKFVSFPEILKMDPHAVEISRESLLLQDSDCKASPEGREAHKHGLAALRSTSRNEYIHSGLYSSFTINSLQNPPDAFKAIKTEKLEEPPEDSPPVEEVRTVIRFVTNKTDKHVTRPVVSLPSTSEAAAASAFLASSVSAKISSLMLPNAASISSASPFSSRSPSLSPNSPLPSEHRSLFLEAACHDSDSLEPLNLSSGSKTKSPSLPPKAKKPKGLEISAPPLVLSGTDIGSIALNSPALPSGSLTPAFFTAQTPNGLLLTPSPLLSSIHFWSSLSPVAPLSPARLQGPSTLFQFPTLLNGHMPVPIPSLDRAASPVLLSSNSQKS
Outline: as §1

[8] = molecular target: T6, FEV (Homo sapiens, UniProt Q99581 1-238)
T6 sequence: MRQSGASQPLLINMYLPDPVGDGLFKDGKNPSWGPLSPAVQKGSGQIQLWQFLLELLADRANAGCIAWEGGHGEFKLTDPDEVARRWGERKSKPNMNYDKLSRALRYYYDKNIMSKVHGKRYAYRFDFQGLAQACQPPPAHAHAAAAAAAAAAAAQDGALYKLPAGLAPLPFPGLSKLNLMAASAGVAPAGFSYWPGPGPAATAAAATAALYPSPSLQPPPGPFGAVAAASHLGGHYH
Outline: as §1

[9] = molecular target: ETV5 (Homo sapiens, UniProt P41161 1-510)
Outline: as §1

[10] = molecular target: T7, SPIC (Homo sapiens, UniProt Q8N5J4 1-248)
T7 sequence: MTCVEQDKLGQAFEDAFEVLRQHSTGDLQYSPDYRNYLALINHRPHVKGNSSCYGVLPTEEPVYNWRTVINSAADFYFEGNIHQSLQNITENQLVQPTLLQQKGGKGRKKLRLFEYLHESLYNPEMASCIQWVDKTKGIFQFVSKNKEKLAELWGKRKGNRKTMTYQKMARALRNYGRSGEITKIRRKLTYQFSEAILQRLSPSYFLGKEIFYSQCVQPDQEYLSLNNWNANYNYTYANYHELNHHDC
Outline: as §1

[11] = molecular target: ELF4 (Homo sapiens, UniProt Q99607 1-663)
Outline: as §1

[12] = molecular target: ETV1 (Homo sapiens, UniProt P50549 1-477)
Outline: as §1

[13] = molecular target: T8, ERF (Homo sapiens, UniProt P50548 1-548)
T8 sequence: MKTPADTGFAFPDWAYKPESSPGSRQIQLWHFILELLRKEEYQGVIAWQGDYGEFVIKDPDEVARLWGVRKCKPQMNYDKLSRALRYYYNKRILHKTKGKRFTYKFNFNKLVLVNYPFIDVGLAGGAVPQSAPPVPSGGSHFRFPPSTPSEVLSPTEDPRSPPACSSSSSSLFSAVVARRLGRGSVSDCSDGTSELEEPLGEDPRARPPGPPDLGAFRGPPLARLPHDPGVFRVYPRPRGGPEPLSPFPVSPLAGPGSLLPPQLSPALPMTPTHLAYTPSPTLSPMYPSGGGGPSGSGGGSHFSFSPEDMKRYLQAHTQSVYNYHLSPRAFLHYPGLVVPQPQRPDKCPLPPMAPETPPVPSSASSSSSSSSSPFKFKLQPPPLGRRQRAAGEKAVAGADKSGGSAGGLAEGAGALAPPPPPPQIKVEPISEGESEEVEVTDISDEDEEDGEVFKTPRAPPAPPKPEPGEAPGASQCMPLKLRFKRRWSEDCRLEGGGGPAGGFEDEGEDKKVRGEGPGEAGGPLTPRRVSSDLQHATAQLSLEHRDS
Outline: as §1

[14] = molecular target: T9, ETV3L (Homo sapiens, UniProt Q6ZN32 1-361)
T9 sequence: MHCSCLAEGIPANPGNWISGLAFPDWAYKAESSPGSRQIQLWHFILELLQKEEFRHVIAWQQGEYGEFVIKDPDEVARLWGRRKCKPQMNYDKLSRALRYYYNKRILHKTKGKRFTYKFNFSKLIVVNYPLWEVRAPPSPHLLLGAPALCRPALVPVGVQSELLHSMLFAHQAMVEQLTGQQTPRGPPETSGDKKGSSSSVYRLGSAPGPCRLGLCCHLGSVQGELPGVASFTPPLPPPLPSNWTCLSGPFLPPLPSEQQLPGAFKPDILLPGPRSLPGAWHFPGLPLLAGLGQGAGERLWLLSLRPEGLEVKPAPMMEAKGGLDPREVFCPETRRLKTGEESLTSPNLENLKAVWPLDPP
Outline: as §1

[15] = molecular target: T10, ETS2 (Homo sapiens, UniProt P15036 1-469)
T10 sequence: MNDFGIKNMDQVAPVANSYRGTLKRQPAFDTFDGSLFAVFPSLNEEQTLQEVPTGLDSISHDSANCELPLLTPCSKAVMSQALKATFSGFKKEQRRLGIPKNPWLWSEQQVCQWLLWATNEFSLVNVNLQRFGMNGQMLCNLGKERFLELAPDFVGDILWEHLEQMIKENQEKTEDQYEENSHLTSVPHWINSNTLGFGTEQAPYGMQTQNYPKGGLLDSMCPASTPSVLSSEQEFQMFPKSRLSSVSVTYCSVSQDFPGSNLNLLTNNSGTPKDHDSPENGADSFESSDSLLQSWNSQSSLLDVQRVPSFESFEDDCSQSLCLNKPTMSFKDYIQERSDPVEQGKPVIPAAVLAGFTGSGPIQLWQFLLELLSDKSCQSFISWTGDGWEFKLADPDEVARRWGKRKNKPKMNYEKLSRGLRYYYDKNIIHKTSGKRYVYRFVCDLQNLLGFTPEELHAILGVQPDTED
Outline: as §1

[16] = molecular target: T11, SPDEF (Homo sapiens, UniProt O95238 1-335)
T11 sequence: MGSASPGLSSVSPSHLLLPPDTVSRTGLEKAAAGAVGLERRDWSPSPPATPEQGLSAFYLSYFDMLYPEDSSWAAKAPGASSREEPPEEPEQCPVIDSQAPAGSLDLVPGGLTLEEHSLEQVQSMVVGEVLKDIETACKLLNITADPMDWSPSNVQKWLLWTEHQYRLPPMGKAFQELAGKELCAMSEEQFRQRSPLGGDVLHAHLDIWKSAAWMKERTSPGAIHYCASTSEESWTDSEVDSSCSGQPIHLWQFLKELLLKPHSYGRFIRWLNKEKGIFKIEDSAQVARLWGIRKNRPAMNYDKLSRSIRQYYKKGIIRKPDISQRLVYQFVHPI
Outline: as §1

[17] = molecular target: T12, ETV3 (Homo sapiens, UniProt P41162-2 1-143)
T12 sequence: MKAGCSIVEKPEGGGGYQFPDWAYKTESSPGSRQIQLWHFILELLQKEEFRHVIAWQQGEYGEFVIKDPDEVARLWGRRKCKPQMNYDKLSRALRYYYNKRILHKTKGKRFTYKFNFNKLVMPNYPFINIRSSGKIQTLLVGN
Outline: as §1

[18] = molecular target: ETV6 (Homo sapiens, UniProt P41212 1-452)
Outline: as §1

ELF1, sequence (P32519 whole entry): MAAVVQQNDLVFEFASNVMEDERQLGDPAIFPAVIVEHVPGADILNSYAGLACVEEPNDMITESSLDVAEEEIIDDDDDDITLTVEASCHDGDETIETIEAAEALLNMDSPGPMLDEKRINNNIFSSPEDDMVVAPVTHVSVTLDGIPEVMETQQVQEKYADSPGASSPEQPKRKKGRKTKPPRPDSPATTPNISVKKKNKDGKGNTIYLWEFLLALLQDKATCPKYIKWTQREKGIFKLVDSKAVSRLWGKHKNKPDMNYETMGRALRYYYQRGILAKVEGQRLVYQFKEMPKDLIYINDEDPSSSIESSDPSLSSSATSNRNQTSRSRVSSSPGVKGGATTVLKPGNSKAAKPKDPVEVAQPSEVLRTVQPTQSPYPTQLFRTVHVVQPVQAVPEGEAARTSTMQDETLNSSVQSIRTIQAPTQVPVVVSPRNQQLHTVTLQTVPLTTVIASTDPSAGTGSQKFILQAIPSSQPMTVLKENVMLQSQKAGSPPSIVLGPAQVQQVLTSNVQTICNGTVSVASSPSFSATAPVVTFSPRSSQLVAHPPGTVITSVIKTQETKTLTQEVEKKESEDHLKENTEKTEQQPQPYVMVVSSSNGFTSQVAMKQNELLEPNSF
ELF4, sequence (Q99607 whole entry): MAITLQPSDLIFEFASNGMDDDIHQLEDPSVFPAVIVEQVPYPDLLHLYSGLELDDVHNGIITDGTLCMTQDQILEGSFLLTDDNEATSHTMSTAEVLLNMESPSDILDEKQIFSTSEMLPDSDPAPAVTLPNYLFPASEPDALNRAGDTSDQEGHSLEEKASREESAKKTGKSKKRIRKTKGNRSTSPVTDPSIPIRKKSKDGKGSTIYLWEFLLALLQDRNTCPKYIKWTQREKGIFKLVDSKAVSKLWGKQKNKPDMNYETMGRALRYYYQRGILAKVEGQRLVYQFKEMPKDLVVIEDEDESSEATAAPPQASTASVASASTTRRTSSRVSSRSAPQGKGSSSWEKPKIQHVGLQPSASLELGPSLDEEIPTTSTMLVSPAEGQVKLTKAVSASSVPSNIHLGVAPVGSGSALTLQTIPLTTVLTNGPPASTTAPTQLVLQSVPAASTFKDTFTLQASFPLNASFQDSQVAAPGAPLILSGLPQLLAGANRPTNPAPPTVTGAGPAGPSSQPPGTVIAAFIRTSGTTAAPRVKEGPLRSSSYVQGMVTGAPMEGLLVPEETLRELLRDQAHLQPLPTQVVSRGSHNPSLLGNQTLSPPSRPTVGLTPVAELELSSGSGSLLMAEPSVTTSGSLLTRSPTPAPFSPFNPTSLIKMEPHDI
ETV5, sequence (P41161 whole entry): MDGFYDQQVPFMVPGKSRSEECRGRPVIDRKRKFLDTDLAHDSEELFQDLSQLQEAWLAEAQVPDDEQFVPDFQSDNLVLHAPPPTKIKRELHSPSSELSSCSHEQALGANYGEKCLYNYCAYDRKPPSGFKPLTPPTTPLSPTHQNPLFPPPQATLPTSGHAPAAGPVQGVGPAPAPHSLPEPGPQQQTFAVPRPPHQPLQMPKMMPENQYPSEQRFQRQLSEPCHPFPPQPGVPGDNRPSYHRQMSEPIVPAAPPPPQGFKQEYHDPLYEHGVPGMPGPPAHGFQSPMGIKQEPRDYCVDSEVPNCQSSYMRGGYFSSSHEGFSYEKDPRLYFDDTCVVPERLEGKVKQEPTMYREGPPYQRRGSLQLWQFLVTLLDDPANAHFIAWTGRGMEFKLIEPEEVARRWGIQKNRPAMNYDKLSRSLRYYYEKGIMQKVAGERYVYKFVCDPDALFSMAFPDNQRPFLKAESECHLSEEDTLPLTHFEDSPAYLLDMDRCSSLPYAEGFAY
SPIB, sequence (Q01892 whole entry): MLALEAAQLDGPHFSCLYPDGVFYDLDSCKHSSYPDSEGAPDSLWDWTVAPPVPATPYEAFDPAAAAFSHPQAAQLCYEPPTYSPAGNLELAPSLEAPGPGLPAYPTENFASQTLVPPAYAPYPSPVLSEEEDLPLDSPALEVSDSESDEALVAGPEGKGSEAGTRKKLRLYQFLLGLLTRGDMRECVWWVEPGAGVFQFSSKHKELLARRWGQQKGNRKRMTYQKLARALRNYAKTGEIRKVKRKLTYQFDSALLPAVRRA
ETV1, sequence (P50549 whole entry): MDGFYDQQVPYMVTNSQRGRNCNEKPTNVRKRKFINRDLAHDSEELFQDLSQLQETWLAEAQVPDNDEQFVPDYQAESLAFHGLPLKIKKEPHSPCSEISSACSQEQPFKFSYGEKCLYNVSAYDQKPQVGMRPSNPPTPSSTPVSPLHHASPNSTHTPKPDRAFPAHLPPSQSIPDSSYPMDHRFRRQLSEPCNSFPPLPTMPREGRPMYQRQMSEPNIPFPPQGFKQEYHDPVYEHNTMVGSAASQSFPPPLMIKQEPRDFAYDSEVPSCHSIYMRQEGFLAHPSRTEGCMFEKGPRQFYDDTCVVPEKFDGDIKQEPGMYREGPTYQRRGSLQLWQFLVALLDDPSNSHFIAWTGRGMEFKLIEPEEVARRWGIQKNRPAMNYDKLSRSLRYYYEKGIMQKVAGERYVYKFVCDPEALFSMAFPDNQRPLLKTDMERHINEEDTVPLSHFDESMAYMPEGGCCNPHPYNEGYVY
ETV6, sequence (P41212 whole entry): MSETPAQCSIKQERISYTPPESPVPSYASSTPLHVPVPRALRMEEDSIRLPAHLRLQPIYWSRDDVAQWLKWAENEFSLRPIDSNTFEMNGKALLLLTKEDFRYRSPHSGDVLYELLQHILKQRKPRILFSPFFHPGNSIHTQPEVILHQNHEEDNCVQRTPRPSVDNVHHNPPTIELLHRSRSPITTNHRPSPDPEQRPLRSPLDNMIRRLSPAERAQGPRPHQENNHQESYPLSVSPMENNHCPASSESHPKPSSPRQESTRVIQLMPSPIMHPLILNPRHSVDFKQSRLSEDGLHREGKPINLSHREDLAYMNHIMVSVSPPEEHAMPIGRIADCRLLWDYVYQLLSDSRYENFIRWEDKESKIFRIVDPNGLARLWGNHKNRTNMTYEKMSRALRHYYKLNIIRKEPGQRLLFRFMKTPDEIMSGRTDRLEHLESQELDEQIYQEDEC

TAACCG
binding signal [1]: 1.06 fold enrichment (6-mer frequency, TF over GST control)
binding signal [2]: 1.05 fold enrichment (6-mer frequency, TF over GST control)
binding signal [3]: 1.06 fold enrichment (6-mer frequency, TF over GST control)
binding signal [4]: 1.1 fold enrichment (6-mer frequency, TF over GST control)
binding signal [5]: 1.06 fold enrichment (6-mer frequency, TF over GST control)
binding signal [6]: 1.18 fold enrichment (6-mer frequency, TF over GST control)
binding signal [7]: 1.13 fold enrichment (6-mer frequency, TF over GST control)
binding signal [8]: 1.25 fold enrichment (6-mer frequency, TF over GST control)
binding signal [9]: 1.07 fold enrichment (6-mer frequency, TF over GST control)
binding signal [10]: 1.08 fold enrichment (6-mer frequency, TF over GST control)
binding signal [11]: 1.06 fold enrichment (6-mer frequency, TF over GST control)
binding signal [12]: 1.09 fold enrichment (6-mer frequency, TF over GST control)
binding signal [13]: 1.12 fold enrichment (6-mer frequency, TF over GST control)
binding signal [14]: 1.08 fold enrichment (6-mer frequency, TF over GST control)
binding signal [15]: 1.07 fold enrichment (6-mer frequency, TF over GST control)
binding signal [16]: 1.1 fold enrichment (6-mer frequency, TF over GST control)
binding signal [17]: 1.09 fold enrichment (6-mer frequency, TF over GST control)
binding signal [18]: 1.08 fold enrichment (6-mer frequency, TF over GST control)
